Measurements taken from PubChem BioAssay AID493169 (National Center for Advancing Translational Sciences (NCATS), 2011).
Records with an inconclusive call do not appear. Values without a mark were called inactive. Calls of active or inactive are those of the source. Calls follow the shape of the dose curve; as a rule, active = well fitted inhibition curve with a large enough effect; inconclusive = small, poorly fitted or top-dose-only effect; inactive = flat fitted curve, though single readings scatter.

assay: CHOP2 Reporter Counterscreen Assay for Inhibitors of Ubiquitin-specific Protease USP2a; details: purified enterokinase, fluorogenic substrate, 485/531 nm; series mostly up to 38.3 µM; activity change, negative = inhibition: at the top concentration;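 also: activated enterokinase alone at 50 pM in a cell-free format rather than USP2a or CHOP2; nearly all actives have a fitted effect of over 55% in size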
Procedure, shortened: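 Cell-free counterscreen with pre-activated enterokinase alone (50 pM final) in 20mM Tris-HCl pH 8.0, 2mM CaCl2, 2mM beta-mercaptoethanol, 0.05% CHAPS; compound preincubation 30 min RT, reporter substrate 25nM final, fluorescence read after 10 min (Ex 485/Em 531).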
% is scaled to controls: 0 for no effect and ±100 for the full control effect; potency is read from the fitted curve at half-maximal effect.

SMILES | activity change, negative = inhibition | Potency
Cc1c(N=C/C=C2\N(C)c3ccccc3C2(C)C)c(=O)n(-c2ccccc2)n1C | 0.17% | 
Oc1ccc(/C=N/NC(=S)N/N=C/c2ccc(O)cc2)cc1 | 6.72% | 
CNC(=O)NC(=O)CSc1ccc(NC(C)=O)cc1 | -0.346% | 
Cc1cc(SCC(=O)NC2CCCCC2)nc2ccccc12 | 1.52% | 
Cc1cc(C)cc(NC(=O)CSc2nc3c(c(=O)[nH]2)CN(Cc2ccc(F)cc2)CC3)c1 | -11.1% | 
Cc1ccc(C2=N/C(=C\c3c(C)nn(-c4ccccc4)c3N3CCCC3)C(=O)O2)cc1 | 16.3% | 
O=C(Nc1cnn(Cc2ccccc2)c1)c1nc2ncccn2n1 | -0.0275% | 
Nc1c(C(=O)Nc2ccc3c(c2)OCCO3)nnn1CCc1ccccc1 | -1.84% | 
Cc1cnc(N)c2c(=O)oc3ccccc3c12 | 1.83% | 
CCCOC(=O)CCCCC1SCC(NC(=O)OC)C1NC(=O)OC (configuration not stated) | 15.4% | 
CCCCCCCC/C=C\CCCCCCCC(=O)NCCc1ccc(O)c(O)c1 | -8.38% | 
Cc1cc(C)n2nc(S(=O)(=O)NCCc3ccccc3)nc2n1 | -2.84% | 
Cc1c(NC(=O)C2CCCN(S(=O)(=O)c3cnc[nH]3)C2)c(=O)n(-c2ccccc2)n1C (configuration not stated) | 0.344% | 
C(=N\N(c1ccccc1)c1ccccc1)/c1ccccn1 | -1.74% | 
O=C(OCC1OC(n2ncc(=O)[nH]c2=O)C(OC(=O)c2ccccc2)C1OC(=O)c1ccccc1)c1ccccc1 (configuration not stated) |  | 7.94 µM (active)
Cc1noc(NS(=O)(=O)c2ccc(N3CC(O)=C(c4ccccc4)C3=N)cc2)c1C | 0.63% | 
Cc1cc(NC(=O)c2cccc(S(=O)(=O)N(C)C)c2)n(-c2ccccn2)n1 | -1.67% | 
